Several values for one entry are separate records, joined by “and”; a condition that tells them apart may be missing. Equal entries are not always repeated. Inconclusive results are not listed. Where a structure was tested more than once in an assay, its records may differ in their call. Activity calls are given as the source filed them. Unless noted, the call rests on the fitted dose curve; in most records, active means well fitted curve in the direction sought with a large enough effect in the repeat runs; inconclusive means weak or mixed curves; inactive means no such curve, though single readings can be large; an effect the other way counts as inactive or inconclusive.

The record followed here is PubChem BioAssay (Tox21).

A short description of experiment [1]: qHTS assay to identify small molecule antagonists of the thyroid receptor (TR) signaling pathway (AID 743065). Further: series mostly up to about 70 µM; nearly all actives have a fitted effect of over 55% in size. A digest of the protocol:
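GH3.TRE-Luc rat pituitary cells (two TREs driving luciferase) were dosed with compound, then stimulated with 1 nM T3 (final) for 23.5 h at 37 C. ONE-Glo luminescence was the read-out, with CellTiter-Fluor fluorescence as the cytotoxicity counter-screen.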

Experiment [2] relates to thyroid hormone receptor (rat, GH3 cells). Description: qHTS assay to identify small molecule agonists of the thyroid receptor (TR) signaling pathway (AID 743066; calls by dose curve; further: potency means the concentration at half of the fitted maximal effect). On the technique in general: Quantitative high-throughput screening tests each substance at several concentrations.
In experiment [3] the target is Estrogen receptor (Homo sapiens) (UniProt P03372). Description: qHTS assay to identify small molecule antagonists of the estrogen receptor alpha (ER-alpha) signaling pathway (AID 743069; active means well fitted curve in the direction sought with a large enough effect in the signal ratio in the repeat runs, not every such curve was filed as active; the % refers to the signal ratio). In outline: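 Reporter cells (ER-alpha-bla, HEK293 background) are conditioned overnight in stripped-serum medium (2% charcoal-stripped FBS). Compound and 17beta-estradiol exposure runs 18 hr at 37C, 5% CO2.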
Estrogen receptor (Homo sapiens), sequence (P03372 whole entry, looked up): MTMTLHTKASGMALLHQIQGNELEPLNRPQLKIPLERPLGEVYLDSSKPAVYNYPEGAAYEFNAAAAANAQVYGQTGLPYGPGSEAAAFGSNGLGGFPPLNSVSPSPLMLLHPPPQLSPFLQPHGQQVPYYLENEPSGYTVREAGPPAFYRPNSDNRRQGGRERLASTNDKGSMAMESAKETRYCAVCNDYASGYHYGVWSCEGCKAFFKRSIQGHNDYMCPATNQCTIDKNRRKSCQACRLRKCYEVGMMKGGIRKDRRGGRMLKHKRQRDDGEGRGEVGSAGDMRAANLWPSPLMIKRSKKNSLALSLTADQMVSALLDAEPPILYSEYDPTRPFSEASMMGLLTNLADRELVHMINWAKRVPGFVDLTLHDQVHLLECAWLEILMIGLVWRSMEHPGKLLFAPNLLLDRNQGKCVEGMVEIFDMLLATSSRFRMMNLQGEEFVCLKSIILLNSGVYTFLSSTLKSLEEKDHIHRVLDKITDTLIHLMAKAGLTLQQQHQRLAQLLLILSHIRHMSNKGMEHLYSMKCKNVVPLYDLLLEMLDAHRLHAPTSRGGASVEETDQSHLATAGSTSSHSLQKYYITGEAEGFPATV

Experiment [4] can be described thus: qHTS assay to identify small molecule antagonists of the estrogen receptor alpha (ER-alpha) signaling pathway - cell viability counter screen (AID 743074; calls by dose curve;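 further: HEK293 cells carrying ER-alpha-UAS-bla reporter stimulated with 17beta-estradiol; nearly all actives have a fitted effect of over 45% in size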).
The target in experiment [5] is Estrogen receptor (Homo sapiens) (UniProt P03372). Description: qHTS assay to identify small molecule agonists of the estrogen receptor alpha (ER-alpha) signaling pathway (AID 743075; calls by dose curve;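 further: HEK293 GripTite cells with ER-alpha and UAS-driven beta-lactamase reporter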).
For experiment [6] the target is unchanged. Description: qHTS assay to identify small molecule agonists of the estrogen receptor alpha (ER-alpha) signaling pathway using the BG1 cell line (AID 743079). Further: nearly all actives have a fitted effect of over 20% in size. Further: potency means the concentration at half of the fitted maximal effect.
Experiment [7] in a line: qHTS assay to identify small molecule antagonists of the estrogen receptor alpha (ER-alpha) signaling pathway using the BG1 cell line (AID 743080; calls by dose curve;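 further: BG1 cells stimulated with 17beta-estradiol alongside compound; series mostly up to about 70 µM; nearly all actives have a fitted effect of over 25% in size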). A digest of the protocol: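 Readout is ONE-Glo luminescence, taken 30 min at room temperature after reagent addition, preceded by a CellTiter-Fluor viability read; BG1-Luc-4E2 cells had received compound and 17beta-estradiol for 21.5 h at 37 C.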

Experiment [8] is described as follows: qHTS assay to identify small molecule antagonists of the estrogen receptor alpha (ER-alpha) signaling pathway using the BG1 cell line - cell viability counter screen (AID 743081).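 Further: compound given together with 17beta-estradiol as the ER stimulus; series mostly up to about 70 µM; nearly all actives have a fitted effect of over 45% in size.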
Another experiment addresses Aromatase (Homo sapiens) (UniProt P11511). In words: qHTS assay to identify aromatase inhibitors (AID 743083). Further: series mostly up to about 70 µM; nearly all actives have a fitted effect of over 55% in size.
Experiment [9] in a line: qHTS assay to identify aromatase inhibitors - cell viability counter screen (AID 743084).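 Further: cells stimulated with testosterone during compound exposure; nearly all actives have a fitted effect of over 55% in size.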
Experiment [10] has as its target Aryl hydrocarbon receptor (Homo sapiens) (UniProt P35869). Description: qHTS assay to identify small molecule that activate the aryl hydrocarbon receptor (AhR) signaling pathway (AID 743085). Further: nearly all actives have a fitted effect of over 15% in size. Further: potency means the concentration at half of the fitted maximal effect.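 On activation: HG2L7.5c1 human HepG2 liver cells with stably integrated DRE-driven firefly reporter; series mostly up to about 70 µM.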 In outline:
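Steps: seed HepG2-AhR-luc cells; allow 5 h at 37C; pin-transfer test compound or vehicle; incubate 24 h at 37C; add viability dye (30 min, 37C) and read fluorescence; add luciferase substrate (30 min, RT) and read luminescence.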

Experiment [11] is described as follows: qHTS assay to identify small molecule that activate the aryl hydrocarbon receptor (AhR) signaling pathway - cell viability counter screen (AID 743086).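 Further: HepG2 liver cells carrying the AhR DRE luciferase reporter; series mostly up to about 70 µM; nearly all actives have a fitted effect of over 45% in size.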 A digest of the protocol: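 HepG2-AhR-luc (HG2L7.5c1) cells, 4000/well, treated 24 h at 37 C with compound; viability measured as CellTiter-Fluor fluorescence after 30 min in the same wells as the luciferase read.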

Experiment [12] can be described thus: qHTS assay to identify small molecule antagonists of the peroxisome proliferator-activated receptor gamma (PPARg) signaling pathway - cell viability counter screen (AID 743194). Further: nearly all actives have a fitted effect of over 55% in size. A digest of the protocol: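 Cytotoxicity counter screen in PPARg-bla HEK293H cells, same wells as reporter assay. Compounds plus 50 nM rosiglitazone (final) for 17 h at 37 C, then viability read by CellTiter-Glo luminescence.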

Experiment [13] can be described thus: qHTS assay for small molecule agonists of the antioxidant response element (ARE) signaling pathway (AID 743202; active means well fitted activation curve with a large enough effect in the signal ratio in the repeat runs, not every such curve was filed as active; the % refers to the signal ratio). In outline:
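Agonist mode reporter screen: HepG2 cells with ARE-controlled beta-lactamase are incubated with test compounds for 16 h at 37 C, and beta-lactamase activity is measured as fluorescence of cleaved B/G FRET substrate.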

A short description of experiment [14]: qHTS assay for small molecule agonists of the antioxidant response element (ARE) signaling pathway - cell viability counter screen (AID 743203; calls by dose curve; further: nearly all actives have a fitted effect of over 55% in size). In outline: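 Following 16 hrs of compound treatment at 37C, HepG2 cells with an ARE-controlled beta-lactamase gene were lysed with CellTiter-Glo. Luminescence was read after 30 min at room temperature.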
A short description of experiment [15]: qHTS assay for small molecule activators of the heat shock response signaling pathway - cell viability counter screen (AID 743209). Further: nearly all actives have a fitted effect of over 50% in size. A digest of the protocol:
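Readout: CellTiter-Glo luminescence, 30 min at room temperature. System: HSE-bla HeLa cells, 1500/well, plated overnight. Treatment: compounds in DMSO, 5 h at 37 C.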

The nature of experiment [16]: qHTS assay for small molecule activators of the heat shock response signaling pathway (AID 743210; active means well fitted activation curve with a large enough effect in the signal ratio in the repeat runs, with a control signal flat, not every such curve was filed as active; the % refers to the signal ratio;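 further: HeLa cells with beta-lactamase reporter driven by heat shock elements; series mostly up to about 63 µM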). A digest of the protocol:
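Quantitative high-throughput format using an engineered HeLa line in which heat shock response elements drive beta-lactamase; after 5 h with compound, cells received a B/G FRET substrate and fluorescence was read.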

Experiment [17] in a line: qHTS assay to identify small molecule agonists of the peroxisome proliferator-activated receptor delta (PPARd) signaling pathway - cell viability counter screen (AID 743211). Further: nearly all actives have a fitted effect of over 55% in size. A digest of the protocol: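 Viability of GeneBLAzer PPARd UAS-bla HEK293H cells was assessed after 17 h compound incubation at 37C, using CellTiter-Glo reagent added after the reporter read and luminescence recorded 30 min later.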

In experiment [18] the target is Peroxisome proliferator-activated receptor gamma (Homo sapiens) (UniProt P37231). In words: qHTS assay to identify small molecule agonists of the peroxisome proliferator-activated receptor gamma (PPARg) signaling pathway (AID 743094; active means well fitted activation curve with a large enough effect in the signal ratio in the repeat runs, not every such curve was filed as active; the % refers to the signal ratio). A digest of the protocol: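 Compounds dissolved in DMSO were added to PPARg UAS-bla HEK293H cells for 17 h at 37C, and reporter expression was quantified by fluorescence intensity after 1 h with LiveBLAzer B/G FRET substrate.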
Peroxisome proliferator-activated receptor gamma (Homo sapiens), sequence (P37231 whole entry, looked up): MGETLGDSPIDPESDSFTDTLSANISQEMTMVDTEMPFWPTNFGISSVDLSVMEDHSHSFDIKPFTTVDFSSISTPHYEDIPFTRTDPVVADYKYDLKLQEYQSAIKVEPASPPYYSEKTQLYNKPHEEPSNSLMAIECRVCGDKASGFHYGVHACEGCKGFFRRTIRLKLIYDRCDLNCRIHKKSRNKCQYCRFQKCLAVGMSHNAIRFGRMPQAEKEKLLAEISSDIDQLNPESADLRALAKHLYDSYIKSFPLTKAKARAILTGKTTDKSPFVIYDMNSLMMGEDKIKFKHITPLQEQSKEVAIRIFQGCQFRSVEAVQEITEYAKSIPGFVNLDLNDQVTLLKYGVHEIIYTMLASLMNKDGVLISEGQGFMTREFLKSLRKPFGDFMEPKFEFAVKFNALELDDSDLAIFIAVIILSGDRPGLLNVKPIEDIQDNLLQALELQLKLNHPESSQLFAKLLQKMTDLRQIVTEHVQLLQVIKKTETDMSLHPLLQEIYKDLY

Experiment [19] shares this target. In words: qHTS assay to identify small molecule antagonists of the peroxisome proliferator-activated receptor gamma (PPARg) signaling pathway (AID 743191; calls by dose curve; further: series mostly up to about 63 µM; nearly all actives have a fitted effect of over 30% in size). A digest of the protocol: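 GeneBLAzer PPARg UAS-bla HEK293H cells, 5 h post-plating, exposed to compounds 17 h at 37C. LiveBLAzer B/G FRET substrate added for 1 h at room temperature; beta-lactamase reporter read by fluorescence intensity.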

Aromatase (Homo sapiens), sequence (P11511 whole entry, looked up): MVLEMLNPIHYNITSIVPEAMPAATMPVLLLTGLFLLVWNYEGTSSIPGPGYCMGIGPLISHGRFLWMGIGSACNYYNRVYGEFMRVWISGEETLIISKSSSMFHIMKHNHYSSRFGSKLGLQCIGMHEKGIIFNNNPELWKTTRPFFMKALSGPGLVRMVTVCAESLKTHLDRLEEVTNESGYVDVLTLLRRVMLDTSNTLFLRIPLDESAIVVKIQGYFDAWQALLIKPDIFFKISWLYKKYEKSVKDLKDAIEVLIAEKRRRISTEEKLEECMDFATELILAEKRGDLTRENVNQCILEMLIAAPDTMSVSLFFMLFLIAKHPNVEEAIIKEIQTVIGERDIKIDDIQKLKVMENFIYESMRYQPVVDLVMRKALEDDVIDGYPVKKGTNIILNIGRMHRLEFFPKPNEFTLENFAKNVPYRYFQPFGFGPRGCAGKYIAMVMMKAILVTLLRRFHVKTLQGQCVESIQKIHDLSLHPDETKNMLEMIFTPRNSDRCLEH
Aryl hydrocarbon receptor (Homo sapiens), sequence (P35869 whole entry, looked up): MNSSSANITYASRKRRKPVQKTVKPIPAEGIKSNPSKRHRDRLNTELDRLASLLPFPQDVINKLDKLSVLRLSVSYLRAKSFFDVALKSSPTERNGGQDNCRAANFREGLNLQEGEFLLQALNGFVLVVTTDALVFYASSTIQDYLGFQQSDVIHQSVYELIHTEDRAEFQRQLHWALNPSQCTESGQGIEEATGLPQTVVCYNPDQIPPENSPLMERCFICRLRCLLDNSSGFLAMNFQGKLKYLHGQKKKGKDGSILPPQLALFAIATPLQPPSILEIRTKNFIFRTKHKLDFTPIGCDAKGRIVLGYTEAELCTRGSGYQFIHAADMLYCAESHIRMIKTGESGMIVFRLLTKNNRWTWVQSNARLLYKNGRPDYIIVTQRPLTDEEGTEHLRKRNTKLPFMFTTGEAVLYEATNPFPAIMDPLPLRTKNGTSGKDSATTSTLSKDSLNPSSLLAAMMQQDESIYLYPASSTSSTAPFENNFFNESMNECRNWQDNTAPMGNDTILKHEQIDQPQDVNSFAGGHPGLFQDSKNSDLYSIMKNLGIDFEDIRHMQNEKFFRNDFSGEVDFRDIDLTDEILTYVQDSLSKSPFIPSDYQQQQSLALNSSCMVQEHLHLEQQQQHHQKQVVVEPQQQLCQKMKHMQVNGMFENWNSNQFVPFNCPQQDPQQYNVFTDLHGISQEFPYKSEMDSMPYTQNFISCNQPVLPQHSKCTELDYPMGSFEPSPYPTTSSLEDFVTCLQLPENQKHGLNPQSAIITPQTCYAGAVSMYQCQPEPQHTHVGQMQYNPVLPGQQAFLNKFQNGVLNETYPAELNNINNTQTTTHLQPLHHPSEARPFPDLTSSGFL

Consider `CCCCN(CCCC)CCCC`, for which the Potency entry in experiment [1], in [2], in [3], in experiment [5], in experiment [6] and in [7] was “inactive” in each case. Also, the Potency entry (in experiment [8]; with Aromatase (Homo sapiens); in [9]; in experiment [10]; in experiment [13]; in [16]) was “inactive” each time. Besides, the outcome in experiment [4], in [11], in [12], in [14], in [15] and in experiment [17] was inactive.

In the case of `Cc1cccc(O)c1`, the Potency result in experiment [1], in [2], in experiment [3], in [5], in [6] and in experiment [7] was “inactive” each time. Moreover, the Potency result (in experiment [8]; in the experiment with Aromatase (Homo sapiens); in experiment [9]; in experiment [10]; in [13]) was “inactive” each time. In addition, the result in [11], in [18], in experiment [19], in [12], in experiment [15] and in experiment [17] was inactive.

Consider `N[C@@H](Cc1cc(I)c(Oc2cc(I)c(O)c(I)c2)c(I)c1)C(=O)O`, for which the Potency entry (in [1]; in experiment [8]; in the experiment with Aromatase (Homo sapiens); in [9]; in experiment [13]; in experiment [16]) was “inactive” throughout. Moreover, the Potency was 8.4 nM (active) and 10.9 nM (active) in experiment [2]; 13.8 µM (active) in [10]. Moreover, the compound was called inactive in [4], in experiment [11], in experiment [18], in [12], in experiment [14] and in experiment [15]. In addition, the result in experiment [17] was inactive.

As for `O=C(O)c1ccc2c(c1)C(=O)OC2=O`, the Potency result in [1], in [2], in experiment [3], in experiment [5], in [6] and in experiment [7] was “inactive” each time. Besides, the Potency result (in experiment [8]; in the experiment with Aromatase (Homo sapiens); in [9]; in experiment [10]; in experiment [13]; in experiment [16]) was “inactive” each time. Also, the compound was classed as inactive in experiment [11], in [18], in [19], in experiment [12], in [14] and in experiment [15]. In experiment [17], the outcome was inactive.

As to `CCCC(C)=O`, the Potency result (in experiment [1]; in experiment [2]; in [8]; with Aromatase (Homo sapiens); in experiment [9]; in experiment [10]) was “inactive” in each case. Moreover, the Potency result in [13] was “inactive”. Moreover, the call in experiment [4], in experiment [11], in [18], in experiment [19], in experiment [12] and in experiment [14] was inactive. The result in experiment [15] and in experiment [17] was inactive.

As to `Cc1occc(=O)c1O`, the Potency result (in experiment [1]; in [8]; with Aromatase (Homo sapiens); in experiment [9]; in experiment [10]; in experiment [13]) was “inactive” in each case. Besides, the Potency result in experiment [2] was “inactive and 50.9 µM (active)”. Besides, the outcome in experiment [4], in [11], in experiment [18], in [19], in experiment [12] and in experiment [15] was inactive. Moreover, the result in experiment [17] was inactive.

Take `ON=C1CCCCC1`: the Potency entry (in experiment [1]; in experiment [2]; in [8]; with Aromatase (Homo sapiens); in [9]; in [10]) was “inactive” each time. Moreover, the Potency result in [13] and in experiment [16] was “inactive” in each case. Further, the compound was called inactive in [4], in experiment [11], in experiment [18], in experiment [12], in [14] and in [15]. The result in experiment [17] was inactive.

With `CC(=O)OCC(=O)[C@@]12N=C(C)O[C@@H]1C[C@H]1[C@@H]3CCC4=CC(=O)C=C[C@]4(C)[C@H]3[C@@H](O)C[C@@]12C`, the Potency result (in experiment [1]; in experiment [2]; in experiment [5]; in [8]; with Aromatase (Homo sapiens); in experiment [9]) was “inactive” in each case. For the same compound, the compound was classed as inactive in experiment [4], in experiment [11], in [18], in experiment [12], in experiment [14] and in experiment [15]. The compound was classed as inactive in experiment [17]. Further, in experiment [6], the Potency is 16.8 µM (active).

For `CCCCCCCCCCCCOCCO`, the Potency result (in [1]; in [2]; in experiment [8]; with Aromatase (Homo sapiens); in experiment [9]; in experiment [10]) was “inactive” throughout. Besides, in experiment [13], the Potency entry was “inactive”. The outcome in experiment [4], in experiment [11], in experiment [18], in experiment [19], in [12] and in experiment [14] was inactive. Further, the compound was classed as inactive in experiment [15] and in experiment [17].
